Measurements reported in PubChem BioAssay AID449762 (Southern Research Specialized Biocontainment Screening …, 2010).
Screen size: about 330,000 compounds; about 1,900 (0.58%) were called active. Inconclusive results (about 4%) are left out. A selection follows. Entries with a potency or affinity are not part of this list. Values without a mark were called inactive. Cut-off read from the data, not from the text of the source: inconclusive = inhibition above about 70% without an active follow-up result; inactive = below that.

Assay: M. tuberculosis growth inhibition, HTS (AID 449762);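 note: bacterial growth assessed after seven days of incubation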
Details: M. tuberculosis H37Rv growth inhibition, 7H9 media; at 25 µM; active compounds read high

Compound	inhibition [%]
Cc1c(Cl)cccc1NC(=O)CCN1CCN(C)CC1	-6.21
O=C(NCCc1ccccc1)c1c(O)c2cccc3c2n(c1=O)CC3	-1.91
CCCCN(C(=O)NC(=O)Nc1ccc(C)cn1)S(C)(=O)=O	-2
CC1CCN(CCCn2c(SCC(=O)Nc3ccccc3Cl)nc3ccccc3c2=O)CC1	6.66
Cc1ccc(NC(=O)CSc2nc3ccccc3c(=O)n2CCCN2CCCCC2)cc1C	24.1
Cc1ccccc1N(Cc1cc(=O)[nH]c2ccccc12)C(=O)C(C)C	-1.51
C#CCCC/C(=C\C(=O)N(C)[C@H](C(=O)N(C)[C@H](C(=O)N(C)[C@H](C(=O)N(C)[C@H](C(N)=O)C(C)C)C(C)C)C(C)C)C(C)C)OC	2.88
Cc1cccc([C@@H]2[C@@H]3C(=O)N(Cc4ccccc4)C(=O)[C@@H]3[C@]3(Cc4ccccc4)C(=O)N(c4cccc(Cl)c4)C(=O)N23)c1	12.6
Cc1cc(Cn2nc(C(=O)NCc3cccc(Br)c3)cc2-c2ccccc2)on1	25.4
CN(C)C(=O)C1C2NC(=S)N(c3cccc(Cl)c3)C1(C)Oc1ccc(Cl)cc12 (stereo not given)	-0.86
Cc1ccc(N2C(=S)NC3c4cc(Cl)ccc4OC2(C)C3C(=O)N(C)C)cc1 (stereo not given)	0.53
CSc1cccc(CN2CCN(CCC(C)C)C(CCO)C2)c1 (stereo not given)	-6.35
COc1ccc(NC(=O)c2cn(CCC#N)nc2-c2ccccc2)cc1	1.76
Cc1nc(C)c(C(=O)N(c2ccc(F)cc2)C(C(=O)NCC2CCCO2)c2ccccc2)s1 (stereo not given)	6.83
Cc1onc(C(=O)N2CCN(Cc3ccccc3)CC2)c1[N+](=O)[O-]	3.07
CC(=N\NC(=O)c1ccccc1)/C(=N/O)C(=O)Nc1ccccc1	19.5
O=C1C(C2=C(O)c3ccccc3C2=O)=Nc2ccccc21	-18.6
O=C1C(c2c(O)[nH]c3ccccc23)=Nc2ccccc21	26.2
O=C(CCCn1c(=O)[nH]c2cc(Cl)ccc2c1=O)NCCCN1CCCC1=O	1.6
C=CCn1c(SC)nnc1-c1ccc2ncccc2c1	0.53
COc1ccc(NC(=O)c2ccc(COc3ccccc3Br)o2)cc1OC	55.9
COc1ccccc1OCc1ccc(C(=O)Nc2cc(OC)c(OC)c(OC)c2)o1	1.45
O=C1CC2(CCCCC2)Oc2ccccc21	2.84
O=C(NCC1CC1)c1ccc(Oc2cc(Cl)cc(Cl)c2)o1	8.88

Compound	inhibition [%]
Fc1ccc(/C=C\c2nccc3c2[nH]c2ccccc23)cc1	3.87
N#Cc1ccc(/C=C\c2nccc3c2[nH]c2ccccc23)cc1	23.4
CCCn1c(SCC(=O)N2CCCc3ccccc32)nnc1-c1ccco1	-5.68
C=CCN(C/C(=N\O)c1sc(C(=O)OCC)nc1C)c1cccc(Br)c1	62.6
CCOC(=O)c1nc(C)c(C(C)=O)s1	-0.23
CCOC(=O)c1c(C)[nH]c(C(=O)OCC(=O)NCc2ccc(F)cc2)c1C	-3.74
COc1ccc(Nc2nc(-c3sc(C)nc3C)cs2)cc1	11.6
COc1ccc(OC)c(Nc2nc(-c3sc(N)nc3C)cs2)c1	65.1
CCNC(=O)N(CCOC)CC1CCCN(C2Cc3ccccc3C2)C1 (stereo not given)	-1.33
Cc1cccc(CCNS(=O)(=O)c2ccc(S(=O)(=O)N3CCC(C)CC3)cc2)c1	-1.34
COC1=C(c2ccccc2)C(=O)c2ccccc2C1=O	5.34
O=C1C(=C(O)c2ccccc2)C(=O)c2ccccc21	4.16
CC(=O)Nc1ccc(S(=O)(=O)NC2(C(F)(F)F)NC(=O)N(c3ccccc3F)C2=O)cc1 (stereo not given)	-8.69
CCOc1ccc2c(c1)C(=O)c1cc(OCC(=O)O)ccc1-2	1.9
Cc1cc(OCCCCOc2ccc(S(N)(=O)=O)c(C)c2)ccc1S(N)(=O)=O	20.1
CCc1cc(=O)oc2cc(C)cc(OC(=O)c3ccco3)c12	4.45
Cc1nn(-c2ccccc2)c(Cl)c1C(=O)Nc1nnc(C2CCCC2)s1	38.7
CCc1nnc(NC(=O)c2c(C)nn(-c3ccccc3)c2Cl)s1	25.5
O=C(NCc1ccccc1)Nc1cccn(Cc2cccc(F)c2)c1=O	5.8
COC(=O)[C@@]1(Cc2ccccc2)C=C[C@@H](C)N1C(C)=O	-1.39
CC(NC(=S)NCCN1CCOCC1)C12CC3CC(CC(C3)C1)C2 (stereo not given)	-0.91
COC(=O)C1=C(C)N(Cc2ccccc2)C(=NCc2ccccc2)N[C@H]1c1ccccc1	28.6
COC(=O)C1=C(C)N(Cc2ccccc2)C(=NCc2cc(OC)c(OC)c(OC)c2)N[C@H]1c1ccccc1	-1.97
CSc1ncccc1C(=O)NCc1ccc(C)cc1	-4.41

Compound	inhibition [%]
COC(=O)c1ccc(Cn2cc(C(F)(F)F)ccc2=O)cc1	38.8
O=c1c([N+](=O)[O-])cc(C(F)(F)F)cn1Cc1c(Cl)cccc1Cl	27.9
Cc1c(S(=O)(=O)Nc2ccc(Br)cc2)c(=O)n(C)c(=O)n1C	1.85
C=C(C)c1cccc(C(C)(C)NC(=O)N(Cc2ccccc2)Cc2ccco2)c1	0.97
Cc1c(CCC(=O)NCCCn2ccnc2)c(=O)oc2cc3occ(C(C)(C)C)c3cc12	19.4
Cc1coc2c(C)c3oc(=O)c(CCC(=O)NCCCn4ccnc4)c(C)c3cc12	3.77
CCc1cccc(NS(=O)(=O)c2ccc3c(c2)N(C)CCO3)c1	3.34
CC1=C(C(=O)OCCC#N)C(c2cc3c(cc2Br)OCO3)NC(=O)N1 (stereo not given)	0.64
C=CCNC(=S)N/N=C(\C)c1cccnc1	-7.58
CCCCCCCCC(=O)N/N=C(\C)c1cccnc1	7.1
C=CCNC(=S)N/N=C(\C)c1cccc(NC(C)=O)c1	-1.22
CCCCCCCCCC(=O)N/N=C(\C)c1cccnc1	22.8
Cc1cc(C(=O)N2CCCC(N3CCN(c4cccc(C(F)(F)F)c4)CC3)C2)nn1C (stereo not given)	5.35
CC(Oc1ccc(Cl)cc1)C(=O)N(C)CC(=O)Nc1ccc(N2CCOCC2)cc1 (stereo not given)	-7.54
COc1ccc(C(=O)N/N=C/c2ccc(OC)c(CN3CCCc4ccccc43)c2)cc1	8.38
CC1=CC(C)(C)Nc2ccc(OC(=O)c3ccco3)cc21	4.65
O=C(Oc1cccc(OC(=O)c2ccco2)c1)c1ccco1	14.2
O=C(NCCCN1CCOCC1)Nc1ccc(Cc2ccc(NC(=O)NCCCN3CCOCC3)cc2)cc1	-4.04
O=C(O)c1cccnc1SCC(=O)N1CCCc2ccccc21	-17
COc1ccccc1N1CCN(C(=O)CNC(=O)c2ccc(Cl)cc2Cl)CC1	4.89
CC[n+]1c(/C=C/N(C)c2ccccc2)sc2ccc(Cl)cc21	0.95
CCn1c(/C=C/N(C)c2ccccc2)[n+](CC)c2ccc(Cl)cc21	0.68
CCCC(C)NC(=O)c1c2c(nc3ccccc13)CCC2 (stereo not given)	-4.36
Cc1cc(OC(=O)c2ccco2)c2c3c(c(=O)oc2c1)CCC3	-2.68

Compound	inhibition [%]
O=C(Oc1cc2oc(=O)c3c(c2cc1Cl)CCCC3)c1cccs1	9.78
CN(C)c1c(N)c(=O)oc2ccccc12	-9.33
CCCCNc1c(-c2ccc(OC)c(SC3CCCCC3)c2)nc2ccc(Cl)cn12	8.29
COc1ccc(-c2nc3ccc(C)cn3c2NCc2ccccc2)cc1SC1CCCCC1	5.05
CN(CC(O)COCc1ccccc1F)C1CCCCC1 (stereo not given)	-0.04
O=C(O/N=C\c1ccc(N2CCCCC2)c([N+](=O)[O-])c1)c1c(F)cccc1F	2.52
Cc1ccc(C(=O)O/N=C\c2ccc(N3CCOCC3)c([N+](=O)[O-])c2)cc1	0.26
O=C(Cn1cnc([N+](=O)[O-])n1)c1ccccc1	0.7
COc1ccc(Nc2cc(Nc3cccc(OC)c3)ncn2)cc1	0.6
O=C(O)c1cccc(N/N=C/c2ccc(OC(F)(F)F)cc2)c1	4.3
Cc1nc2scc(-c3ccc(C(C)C)cc3)c2c(=O)n1N	6.8
Cc1nc2scc(-c3ccc(Cl)cc3)c2c(=O)n1N	-5.38
C1=Nc2ccccc2CN1c1ccccc1	-10.9
CCOc1ccc(N2C(=O)CCC2=O)cc1	-7.32
CCCc1cc(N2CCC(C(N)=O)CC2)nc(-c2ccccc2)n1	5.28
COc1ccc(/C=N/n2c(N)nc3ccccc32)cc1OC	4.73
Nc1nc2ccccc2n1/N=C/c1cccnc1	-4.9
Cc1ccc(C(=O)Nc2nc(C(C)(C)C)cs2)s1	56.8
Cc1ccc2nc(-c3ccc(NS(C)(=O)=O)cc3)cc(-c3ccccc3)c2c1	0.07
Clc1ccc2nc(-c3ccncc3)cc(-c3ccccc3)c2c1	3.77
COc1ccc(S(=O)(=O)N2CCN(C(=O)c3ccco3)CC2)cc1C(C)(C)C	-13.2
Cc1cccc(Sc2ccc([N+](=O)[O-])cc2[N+](=O)[O-])n1	19.9
Cc1cc(C)nc(Sc2ccc([N+](=O)[O-])cc2[N+](=O)[O-])n1	0.29
